The sample as a whole holds a higher share of hits than the screen did.
14-3-3 PPI = alters human 14-3-3 gamma binding to Raf peptide; P61981; FP, 14-3-3gamma / TMR-pS259-Raf peptide binding; inhibition, % at 40 µM; 160,000 tested, 0.19% active; in the data active = inhibition above about 30%;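 note: 0% = protein plus tracer without compound and 100% = blank with tracer alone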
Target sequence (P61981 whole entry, looked up): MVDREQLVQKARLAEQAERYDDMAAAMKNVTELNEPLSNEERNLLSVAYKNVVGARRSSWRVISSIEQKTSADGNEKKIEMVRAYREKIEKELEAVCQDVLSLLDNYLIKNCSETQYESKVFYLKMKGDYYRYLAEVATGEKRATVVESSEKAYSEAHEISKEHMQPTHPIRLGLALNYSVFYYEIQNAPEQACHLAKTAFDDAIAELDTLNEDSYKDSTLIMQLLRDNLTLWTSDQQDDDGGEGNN
* hit, by the source's call; + = active, no number; ! = not confirmed by another sample.

SMILES	14-3-3 PPI
CC1(C)Cc2c(ccc3ccccc23)CN1C(=O)c1ccccc1	3
COc1cc(N2C(=O)C3C4C=CC(C4)C3C2=O)cc(OC)c1OC (centres undefined)	-3
O=C(C1=C(O)C(=O)N(CCCn2ccnc2)C1c1cccc([N+](=O)[O-])c1)c1ccco1 (centres undefined)	2
Nc1c2c3c(c(Cl)ccc3[nH]c1=O)C(=O)c1ccccc1-2	-4
O=C(Nn1cnnc1)C(Sc1ccccc1)c1ccccc1 (centres undefined)	1
CCCCN(C)C(=O)c1c[nH]c2ccc(S(=O)(=O)N(C)c3ccccc3CC)cc2c1=O	-7
COC(=O)c1c(NC(=O)c2cccc(C)c2)sc2c1CCC(C)C2 (centres undefined)	1
CC1CCC2C(=O)N(c3ccc(C(=O)Oc4ccc(Br)cc4)cc3)C(=O)C2C1 (centres undefined)	-8
c1ccc(Oc2ccc(Nc3ncnc4ccccc34)cc2)cc1	-10
CCOc1ccccc1-n1cnc2cc(C(=O)NCc3ccco3)ccc21	-14
O=C(O)CCCN1C(=O)c2cccc3c(O)ccc(c23)C1=O	138*
CCOc1ccc(N(CC)S(=O)(=O)c2ccc3c(c2)CC(C)N3C(C)=O)cc1 (centres undefined)	-6
CCCOC(=O)C1=C(C)NC2=C(C(=O)C(C(=O)OC)C(C)C2)C1c1ccc2c(c1)OCO2 (centres undefined)	-10
C=CCN=c1cc(-c2ccccc2)oc2ccc(C)cc12	-12
NC(=O)c1c(NC(=O)c2cc(-c3ccc4c(c3)OCO4)on2)sc2c1CCCC2	-1
NC(=O)c1ccc(N2CCCCC2)c(N2C(=O)C3C4C=CC(C4)C3C2=O)c1 (centres undefined)	2
O=c1c2cc(N3CCOCC3)ccc2nc(SCc2cc(=O)n3ccccc3n2)n1Cc1ccc2c(c1)OCO2	-8
Cn1c(=O)c(NCCO)c2c3c(cccc31)C(=O)c1ccccc1-2	168*
N#Cc1c(-c2ccccc2[N+](=O)[O-])cc(-c2ccccc2)nc1SCC(=O)Nc1ccccc1	-14
CC1CCCCC1N1C(=O)C2C(C(=O)Nc3ccc(Cl)cc3)C3C=CC2(O3)C1C(=O)NC1CCCCC1 (centres undefined)	-15
CC1=C(C(=O)Nc2ccc(C)cc2)C(c2ccc(Br)cc2)NC(=O)N1 (centres undefined)	-7
Cc1ccccc1N(C)S(=O)(=O)c1ccc2[nH]cc(C(=O)NCC3CCCO3)c(=O)c2c1 (centres undefined)	-6
Cc1cccc(Oc2cc([N+](=O)[O-])cc3c2C(=O)Nc2ccccc2O3)c1	-83
CCc1ccc2c(c1)C(C)=CC(C)(C)N2C(=O)Nc1ccc(OC)cc1	3
COc1cccc(-c2cc(C(=O)Nc3cccc(C(C)=O)c3)no2)c1	-57
SMILES	14-3-3 PPI
COc1ccc(OC)c(NC(=O)c2c(C)c(-c3ccccc3)nc3ccccc23)c1	53*
Cn1c(=O)c(C(=O)NCCO)c(O)c2ccccc21	0
CC(=O)Nc1ccc(OCC(=O)O)cc1	-19
O=C(CSc1nnc2ccccn12)Nc1ccc2ccccc2c1	1
O=C(O)c1ccc2c3c(cccc13)C(=O)N(c1ccc(Cl)cc1)C2=O	-8
CC(=O)Nc1sc2c(c1C(=O)O)CCCC2	1
COc1ccc(Cl)cc1NC(=O)Cn1cnc2sc(C)c(S(=O)(=O)N3CC(C)CC(C)C3)c2c1=O (centres undefined)	-1
Cc1c(N)cccc1-c1nc2ccccc2s1	3
Cc1c(-c2cccs2)nc2ccc(Br)cc2c1C(=O)O	-3
CC(=O)c1c(C(C)=O)c(C)n(-c2ccc(C)c(NC(=O)c3ccc(F)cc3)c2)c1C	32*
COc1cc(C2C3=C(CCCC3=O)OC3=C2C(=O)CCC3)ccc1OCc1ccccc1	-18
C=COCCN1CCOCC1	-13
C=CCn1c(SCc2ccccc2F)nc2cc(C(=O)N3CCC(C(N)=O)CC3)ccc2c1=O	3
O=C1c2cccc3c(NCCO)ccc(c23)C(=O)N1c1ccc(Cl)cc1	140*
COc1ccc(OC)c(NC(=O)COc2cc(C)ccc2C(C)C)c1	74*
O=C(O)c1cc(NC(=O)c2ccco2)cc(C(=O)O)c1	-5
COC(=O)c1ccc(N=Cc2c(OC(=O)c3cccc([N+](=O)[O-])c3)ccc3ccccc23)cc1	3
Oc1ccc(Cl)cc1N=Cc1ccc(OCc2ccccc2)cc1	-7
CC1=C(C(=O)Nc2cccc(F)c2)C(c2ccc(C(C)(C)C)s2)C2=C(CCCC2=O)N1 (centres undefined)	-19
COCCOC(=O)C1=C(C)NC2=C(C(=O)CC(C)(C)C2)C1c1ccc(O)cc1 (centres undefined)	-5
CC1CCCC(NC(=O)C2N(CCc3ccc(Cl)cc3)C(=O)C3C(C(=O)Nc4ccc(Cl)cc4)C4C=CC32O4)C1C (centres undefined)	-9
Cc1ccc(C(=O)NCC(C)(C)O)cc1	67*
CCC(=O)Nc1sc2c(c1C(=O)Nc1cccc(Cl)c1)CCC2	-17
O=c1c(-c2ccc3c(c2)OCCO3)coc2c(CN3CCOCC3)c(O)ccc12	-12
O=C(CSc1nnc(-c2ccncc2)n1Cc1ccco1)c1ccc(Br)cc1	-5
SMILES	14-3-3 PPI
CCC(=O)Oc1c(-c2ccccc2)c2nc3ccccc3nc2c2ccccc12	27
CCOC(=O)CC1(N)CCCCC1	-5
COc1ccc(OC)c(C2NC(c3cc(OC)ccc3OC)C3CCCC2C3=O)c1 (centres undefined)	0
CCOc1ccc(-n2c(-c3cn(C)nc3C)n[nH]c2=S)cc1	1
Cc1ccc(N=Cc2cc(-c3ccccc3)oc2S)c(C)c1	90*
Cc1ccc(-n2c(=O)[nH]cc(C(=O)Nc3ccc4c(c3)OCCO4)c2=O)cc1C	37*
CCS(=O)(=O)N1CCC(C(=O)N2CCCCC2)CC1	-4
Nc1c(C(=O)N2CCCC2)sc(=S)n1CCc1ccccc1	-1
O=C(c1cnc2ccccc2n1)N1CCCc2ccccc21	5
C=CCn1c(=S)[nH]c2sc3c(c2c1=O)CC(C(C)C)OC3 (centres undefined)	-5
O=C(OCCN1CCCCC1)c1ccccc1F	-3
COc1ccc(-c2cc(C(F)(F)F)n3ncc(C(=O)NCCCN4CCOCC4)c3n2)cc1	-4
O=C1c2ccccc2-c2onc3ccc(NCc4ccco4)c1c23	82*
Cc1cccc(N(CC(=O)Nc2cccc(Br)c2)S(C)(=O)=O)c1C	-4
O=C(O)CCCNc1cc(N2CCN(c3cccc(C(F)(F)F)c3)CC2)c2noc3c2c1C(=O)c1ccccc1-3	-123
OCCN1CCOCCN(CCO)CCN(CCO)CC1	147*!
O=C1c2cccc3c(NCCCO)ccc(c23)C(=O)N1CCCO	+
COc1cc(C=C2N=C(SC)SC2=O)cc(OC)c1OC	-227
O=C(Cn1cc2c(n1)CCCC2)NCc1cccs1	-4

Compound activity: PubChem BioAssay, Emory University Molecular Libraries Screening Center
